Experimental findings from PubChem BioAssay (NCI) are described below.

Where “and” joins values, the source holds several entries; their conditions need not be identical. Equal values may be shown once. The panel holds about 83,000 compounds, 20% with a hit somewhere; the sample as a whole holds those more often.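 Cell lines were cultured in 96-well plates, exposed to a single compound concentration, and assessed for percent growth 48 hours later.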 Calls of active or inactive are those of the source. Rule for the calls: active = growth percent below 10; inactive = the rest.

This assay deals with MCF7 breast. The assay is described as follows: NCI-60 one-dose screen, 48 h (100 = growth as untreated, 0 = no growth, -100 = all killed). The following applies: 10 µM unless noted.
Turning to `COc1ccc(OC)c(N(CN2C(=O)CCC2C(=O)O)C(C)=O)c1` (centres undefined), the growth was 86% [100 µM] (inactive) and 95.9% [100 µM] (inactive).
Turning to `Cc1ccc(NC(=O)/C(Cc2cc(=O)oc3cc(O)ccc23)=N\NC(C)(C)C)cc1C`, the growth was 117% [100 µM] (inactive) and 97.1% [100 µM] (inactive).
The figure for `O=C(O)COc1cc(-c2ccccc2F)nc2cc3c(cc12)OCO3` is 86.4% [100 µM] (inactive) and 58% [100 µM] (inactive).
Regarding `COc1ccccc1-c1n[nH]c(-c2ccccc2O)n1`, the growth was 61.5% [100 µM] (inactive) and 21.6% [100 µM] (inactive).
`O[C@H]1[C@H](O)[C@@H](Cn2nnc(-c3ccccc3)c2-c2ccccc2)OCO[C@@H]1Cn1nnc(-c2ccccc2)c1-c1ccccc1`: the growth was -62.6% [100 µM] (active).
The figure for `COC(=O)C(=O)C(C(=O)C(=O)Nc1ccc(Cl)c(Cl)c1)c1nc2ccc(C(=O)c3ccccc3)cc2[nH]c1=O` (centres undefined) is 32.4% [100 µM] (inactive) and 5.18% [100 µM] (active).
Consider `COc1cc(-c2nc(SC)nc3c2CCc2ccccc2-3)cc(OC)c1OC`, for which the growth was 19.3% [100 µM] (inactive) and 8.46% [100 µM] (active).
For the compound `Cc1ccc2c(sc(-c3ccc4c(c3)sc(-c3ccc5c(c3)sc(-c3ccc(N(C)C)cc3)[n+]5C)[n+]4C)[n+]2C)c1S(=O)(=O)O` (tested in a mixture with another compound), the growth was 35.5% [100 µM] (inactive) and -81.2% [100 µM] (active).
The figure for `CC(=Nc1ccncc1)C(C)=Nc1ccncc1` is -47.5% [100 µM] (active) and -27.7% [100 µM] (active).
The figure for `O=C1c2cccnc2-c2nccc3ccnc1c23` is -90.9% [100 µM] (active) and -100% [100 µM] (active).
With `N/N=C(\C(=O)Nc1ccc([N+](=O)[O-])cc1)C(C1=Nc2cc([N+](=O)[O-])ccc2NC1)[N+](=O)[O-]` (centres undefined), the growth was 45.9% [100 µM] (inactive) and 33.8% [100 µM] (inactive).
As for `COc1ccc2cc(CN3CCC(C4CCNCC4)CC3)ccc2c1`, the growth was -76.9% [100 µM] (active) and -23.4% [100 µM] (active).
For the compound `COc1ccc(-c2coc3c4c(ccc3c2=O)OCO4)cc1OC`, the growth is 53.7% [100 µM] (inactive) and 32.9% [100 µM] (inactive).
With `COc1ccc(N=C(C)C(C)=Nc2ccc(OC)cc2)cc1`, the growth is 38.9% [100 µM] (inactive) and 11.1% [100 µM] (inactive).
